# Measured values as given in the supplement of paper PMC10981050.
# “And” between values parts separate entries of the source, which are not always exact repeats. Equal entries are not always repeated. Structures can show the parent of a compound that is named as a salt.
# How the values were obtained:
# Assay in all cases: cell viability relative to vehicle control; higher = less cytotoxic
# Conditions in all cases: 10 µM
# [1] = tested on: K562
# In short: (§1)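 After removal of identity-inconsistent compounds, the Selleck bioactive, kinase and epigenetic probe libraries were screened on CRISPR-edited mutant clones and isogenic wild-type clones of four leukaemia lines. Plates were 384-well, each well holding 2000 cells in 50 µL medium and receiving a single 10 µM acoustically dispensed dose. CellTiter-Glo luminescence was read 48 h later, after the supernatant was taken off. Genedata Screener was used to express viability as percent of the on-plate vehicle control.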
# [2] = tested on: MARIMO
# In short: as §1
# [3] = tested on: MOLM14
# In short: as §1
# [4] = tested on: OCI-AML2
# In short: as §1
SMILES,cell viability ([1]; SRSF2 genotype: SRSF2 P95H/wt),cell viability ([1]; SRSF2 genotype: SRSF2 wt/wt) [%],cell viability ([2]; SRSF2 genotype: SRSF2 P95H/wt) [%],cell viability ([2]; SRSF2 genotype: SRSF2 wt/wt) [%],cell viability ([3]; SRSF2 genotype: SRSF2 P95H/wt) [%],cell viability ([3]; SRSF2 genotype: SRSF2 wt/wt) [%],cell viability ([4]; SRSF2 genotype: P95H/wt) [%],cell viability ([4]; SRSF2 genotype: wt/wt) [%]
CCOc1nc2cccc(C(=O)OC(C)OC(=O)OC3CCCCC3)c2n1Cc1ccc(-c2ccccc2-c2nn[nH]n2)cc1 (stereo not drawn) [Candesartan cilexetil (Atacand)],95.6% and 97.9%,75.5,98.8,106,62.2,87.1,90,72.1
C[C@]12CCC(=O)C=C1CC[C@@H]1[C@@H]2[C@@H](O)C[C@@]2(C)[C@H]1CC[C@]2(O)C(=O)CO [Hydrocortisone (Cortisol)],99.7% and 98.6%,110,105,99,107,100,109,118
CC1=CCC2C(C1)C2(C)C (stereo not drawn) [3-Carene],104% and 96%,106,101,103,100,106,101,112
OC[C@H]1O[C@@](CO)(OC[C@@]2(O[C@H]3O[C@H](CO)[C@@H](O)[C@H](O)[C@H]3O)O[C@H](CO)[C@@H](O)[C@@H]2O)[C@@H](O)[C@@H]1O [1-Kestose],118% and 105%,110,105,99.2,99,110,106,112
O=C1NC(=O)/C(=C/c2ccc3c(c2)OC(F)(F)O3)S1,103% and 97.1%,98.1,101,99.8,96.9,101,95.3,103
N#Cc1cccc(-c2c[nH]c3ncnc(N4CCOCC4)c23)c1,102% and 106%,102,81.9,92.8,96.8,103,109,106
CC(C(=O)Nc1cccc(/N=C/c2c(O)ccc3ccccc23)c1)c1ccccc1 (stereo not drawn) [Salermide],82.7% and 84.2%,83.2,90.8,93.8,104,101,88.6,90.3
CC(C)C[C@H](NC(=O)[C@H]1O[C@@H]1C(=O)O)C(=O)NCCCCN=C(N)N,106% and 111%,114,99.6,104,101,104,108,115
CN(C)C(=O)COC(=O)Cc1ccc(OC(=O)c2ccc(NC(=N)N)cc2)cc1 [Camostat Mesilate (FOY-305)],100% and 101%,96.3,108,98.4,106,98.8,100,99.6
O=C1C(c2[nH]c3ccc(S(=O)(=O)O)cc3c2O)=Nc2ccc(S(=O)(=O)O)cc21 [Indigo carmine],98.1% and 93.6%,94.2,94.5,106,83.1,99.5,79.9,84
NC(=O)c1cccc2[nH]c(-c3ccc(C4CCCN4)cc3F)nc12 (stereo not drawn),94.1% and 89.6%,80.1,72.9,80.5,47.7,33,47.9,54.3
O=C(/C=C/c1cncc(F)c1)c1c(-c2ccccc2)c2cc(Cl)ccc2[nH]c1=O,6.82% and 5.38%,2.2,3.3,0.38,0.08,0.04,0.13,0.16
CO[C@@H]1[C@H](OC(=O)/C=C/C=C/C=C/C=C/C(=O)O)CC[C@]2(CO2)[C@H]1[C@@]1(C)O[C@@H]1CC=C(C)C [Fumagillin],77.1% and 77.5%,72.3,51.5,69.4,50.9,50.5,72.4,63
c1ccc2c(CCNc3ccc(Nc4ccncc4)cc3)c[nH]c2c1,28.3% and 44.5%,46,21.3,44.4,0.51,0.5,0.66,2
CC(=O)OCC(=O)[C@@]1(O)CC[C@H]2[C@@H]3CCC4=CC(=O)C=C[C@]4(C)[C@H]3[C@@H](O)C[C@@]21C [Prednisolone acetate (Omnipred)],87.3% and 81.8%,84.8,86.1,84,80.5,80.3,73.3,87
Nc1ccn([C@@H]2O[C@H](CO)[C@@H](O)[C@@H]2O)c(=O)n1 [Cytarabine hydrochloride],83.4% and 98.6%,94.9,28.6,30.5,7.14,1.49,6.92,8.04
COc1cc2c(N3CCN(C(=O)Nc4ccc(OC(C)C)cc4)CC3)ncnc2cc1OCCCN1CCCCC1 [Tandutinib (MLN518)],86.7% and 96.2%,83.2,83.7,100,17.1,14.4,34.3,43.5
O=C1CN(/N=C/c2ccc(-c3ccc([N+](=O)[O-])cc3)o2)C(=O)N1 [Dantrolene sodium hemiheptahydrate],93.8% and 97.3%,104,96.4,104,100,101,100,94.3
O=C(O)c1cc(O)c2c(c1)[C@@H]([C@H]1c3cc(C(=O)O)cc(O)c3C(=O)c3c(O[C@@H]4O[C@H](CO)[C@@H](O)[C@H](O)[C@H]4O)cccc31)c1cccc(O[C@@H]3O[C@H](CO)[C@@H](O)[C@H](O)[C@H]3O)c1C2=O [Sennoside B],75.3% and 75.2%,81.5,79.3,88.2,76.2,75.6,77.4,87.7
Cc1ccc(O)c([C@H](CCN(C(C)C)C(C)C)c2ccccc2)c1 [Tolterodine tartrate (Detrol LA)],80.3% and 94%,87.2,75.7,81.6,70,83.4,88.6,84
NN1CC(=O)NC1=O [1-Aminohydantoin Hydrochloride],103%,97.1,99.8,106,97.1,101,89.2,106

SMILES,cell viability ([1]; SRSF2 genotype: SRSF2 P95H/wt),cell viability ([1]; SRSF2 genotype: SRSF2 wt/wt) [%],cell viability ([2]; SRSF2 genotype: SRSF2 P95H/wt) [%],cell viability ([2]; SRSF2 genotype: SRSF2 wt/wt) [%],cell viability ([3]; SRSF2 genotype: SRSF2 P95H/wt) [%],cell viability ([3]; SRSF2 genotype: SRSF2 wt/wt) [%],cell viability ([4]; SRSF2 genotype: P95H/wt) [%],cell viability ([4]; SRSF2 genotype: wt/wt) [%]
Cc1cncc(CN2CCC(=C3c4ccc(Cl)cc4CCc4cccnc43)CC2)c1 [Rupatadine Fumarate],77% and 89.3%,76.5,62.6,54.1,61.4,64.4,38.6,46
C1CNCCNCCNCCN1 [Cyclen],100% and 102%,106,107,111,103,103,105,102
CC/C(=C(\c1ccc(O)cc1)c1ccc(OCCNC)cc1)c1ccccc1 [Endoxifen HCl],21% and 29.8%,24.5,66,59.9,23.2,29.7,17,38.1
C[C@@H]1CC[C@@]2(OC1)O[C@H]1C[C@H]3[C@@H]4CC=C5C[C@@H](O[C@@H]6O[C@H](CO)[C@@H](O[C@@H]7O[C@@H](CO)[C@H](O)[C@H]7O)[C@H](O)[C@H]6O[C@@H]6O[C@@H](C)[C@H](O)[C@@H](O)[C@H]6O)CC[C@]5(C)[C@H]4CC[C@]3(C)[C@H]1[C@@H]2C [Polyphyllin I],0.33%,0.31,0.37,0.67,0.32,0.29,0.21,0.36
Cn1cnc(=N)c2[nH]cnc21 [3-Methyladenine (3-MA)],94.6% and 88.8%,106,82.6,92.4,88,92,93.4,97.6
CCCCc1oc2ccccc2c1C(=O)c1cc(I)c(OCCN(CC)CC)c(I)c1 [Amiodarone HCl],70.3% and 74.5%,69.9,52.3,58.6,54.8,62.7,42.8,48.5
CNC(=O)Nc1ccc(-c2nc(N3CC4CCC(C3)O4)c3cnn(C4CCC5(CC4)OCCO5)c3n2)cc1,40.7% and 42.8%,34.4,57.6,45,36,28.1,29,28.7
COc1ccc(CC2c3cc(OC)c(OC)cc3CC[N+]2(C)CCC(=O)OCCCCCOC(=O)CC[N+]2(C)CCc3cc(OC)c(OC)cc3C2Cc2ccc(OC)c(OC)c2)cc1OC (stereo not drawn) [Atracurium besylate],90% and 97.2%,87.9,87.3,84.9,75,97.1,115,108
Cn1cc(-c2ccc3nnc(C(F)(F)c4ccc5ncccc5c4)n3n2)cn1,94.1% and 97.8%,98.8,102,105,96,99.2,86.9,89.6
CN(CCOc1ccc(NS(C)(=O)=O)cc1)CCc1ccc(NS(C)(=O)=O)cc1 [Dofetilide (Tikosyn)],97.8% and 97%,101,97,104,95.8,101,99,107
N#CSc1cc(SC#N)c(N)nc1N,8.53% and 15.5%,33.9,4.65,1.5,3.35,0.44,0.31,0.95
CC(C)[C@H](NC(=O)OCc1ccccc1)C(=O)N[C@@H](C)C(=O)N[C@@H](CC(=O)O)C(=O)CF,109% and 102%,106,99.8,102,104,104,102,97.4
CNCc1ccc(-c2cc(-c3nc(-c4ccc(S(=O)(=O)C(C)C)cc4)cnc3N)on2)cc1,3.16% and 2.89%,1.89,0.36,0.32,0.28,0.34,0.39,0.9
C=C[C@@]1(C)CC(=O)[C@]2(O)[C@@]3(C)[C@@H](O)CCC(C)(C)[C@@H]3[C@H](O)[C@H](OC(C)=O)[C@@]2(C)O1 [Forskolin],96.8% and 104%,94,99,88.6,92.6,101,105,96.1
Nc1ccc(O)c(C(=O)O)c1 [Mesalamine (Lialda)],94.9% and 87.4%,90.1,89.8,94.7,87.3,92.1,97.2,100
CN(C)CCOC(c1ccccc1)c1ccccc1 [Diphenhydramine HCl (Benadryl)],91.2% and 88.2%,85.9,76.8,91.7,88.3,85.8,87.8,92.3
O=C(Nc1ccc(O)c(C(=O)O)c1)c1cccc(NC(=O)c2ccco2)c1,103% and 105%,99.4,97.2,100,104,102,105,105
CNC(=O)c1c(C)oc2cc(Oc3ncnc4cc(OC)c(OC)cc34)ccc12 [Fruquintinib],101% and 96.7%,97.1,98.6,99.7,95.8,105,84.3,85.4
Cc1ccc(S(=O)(=O)Nc2nc3ccccc3nc2Nc2ccc3nsnc3c2)cc1 [XL147 analogue],95.3% and 101%,105,97.6,104,99.2,98.7,101,94.5
Cc1cc(Nc2cc(N)ncn2)c(=O)n2c1C(=O)NC21CCCCC1,89.2% and 85.2%,87.7,86,98.2,83.5,92,89,88.5
